Growth data for 8 compounds are collected here from PubChem BioAssay (NCI).

What all share (experiment): NCI-60 one-dose screen, 48 h (100 = growth as untreated, 0 = no growth, -100 = all killed)
For one assay, the system named is NCI-H23 lung. The note with it: 10 µM unless noted.
The test system of another assay is NCI-H226 lung. The settings on record: 10 µM unless noted.
The next assay concerns NCI-H322M lung. The note with it: 10 µM unless noted.
For a further assay, the system named is HOP-62 NSCLC. The settings on record: 10 µM unless noted.
The next assay deals with NCI-H460 lung. The note with it: 10 µM unless noted.
The subject of another assay is HOP-92 NSCLC. The note with it: 10 µM unless noted.
Another assay relates to NCI-H522 lung. The note with it: 10 µM unless noted.
A further assay has as its system A549/ATCC NSCLC. The note with it: 10 µM unless noted.
The next assay relates to 786-0 renal. The note with it: 10 µM unless noted.
The subject of a further assay is COLO 205 colon. The note with it: 10 µM unless noted.
In another assay the test system is DU-145 prostate. The settings on record: 10 µM unless noted.
For another assay, the system named is K-562 leukemia. The settings on record: 10 µM unless noted.
In another assay the test system is MALME-3M melanoma. The settings on record: 10 µM unless noted.
For a further assay, the system named is MDA-MB-231 breast. The note with it: 10 µM unless noted.
For a further assay, the system named is RXF 393 renal. The settings on record: 10 µM unless noted.
In a further assay the test system is SF-268 CNS. The note with it: 10 µM unless noted.
The next assay concerns SF-295 CNS. The note with it: 10 µM unless noted.
For the next assay, the system named is SF-539 CNS. The note with it: 10 µM unless noted.
A further assay deals with UACC-257 melanoma. The settings on record: 10 µM.
In another assay the test system is M14 melanoma. The settings on record: 10 µM unless noted.

The panel holds about 83,000 compounds, 20% with a hit somewhere; the sample as a whole holds those more often.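 Values shown are percent growth following 48 h exposure of cells in 96-well plates to a single concentration of compound; below 10 was considered active.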 A number with no mark means an inactive call. Activity calls are given as the source filed them.

`CCOC(=O)/C(F)=C/C1CC1CCc1cccc(C(F)(F)F)c1` (centres undefined): the growth is 101% with NCI-H23 lung; 102% with NCI-H226 lung; 106% with NCI-H322M lung; 98.3% in the assay with HOP-62 NSCLC; 111% in the assay on NCI-H460 lung; 116% in the assay with HOP-92 NSCLC. The growth in the assay on NCI-H522 lung is 100%; with A549/ATCC NSCLC, 107%; in the assay with 786-0 renal, 103%; with COLO 205 colon it was 103%; in the assay with DU-145 prostate it was 110%; in the assay with K-562 leukemia, 111%. For the same compound, the growth is 106% in the assay on MALME-3M melanoma; 107% in the assay with MDA-MB-231 breast; 129% in the assay on RXF 393 renal; 105% in the assay on SF-268 CNS; 99.6% with SF-295 CNS; 99.4% in the assay with SF-539 CNS. Also, the figures for the growth with UACC-257 melanoma and in the assay on M14 melanoma were 111% and 98.9%, respectively.

Consider `O=C1NC(=O)c2c1c1c3ccccc3ccc1c1[nH]c3ccccc3c21`, for which the growth was 15.8% with NCI-H23 lung; 12.2% with NCI-H226 lung; 19.4% in the assay with NCI-H322M lung; 1.2% (active) with HOP-62 NSCLC; 6.41% (active) in the assay with NCI-H460 lung; 35.9% in the assay on HOP-92 NSCLC. Moreover, the growth with NCI-H522 lung was 11.3%; in the assay on A549/ATCC NSCLC, 23.5%; with 786-0 renal, 18.6%; with COLO 205 colon, 28.8%; with DU-145 prostate it was 22.9%; in the assay on K-562 leukemia, 9.34% (active). In addition, the growth with MALME-3M melanoma was -15.2% (active); in the assay on MDA-MB-231 breast, 34%; in the assay on RXF 393 renal, -21.2% (active); in the assay with SF-268 CNS, 5.68% (active); in the assay with SF-295 CNS it was 3.01% (active); in the assay with SF-539 CNS it was 18.4%. Besides, the growth was 44.1% with UACC-257 melanoma and 15.9% with M14 melanoma.

`C/C(=C(/C)C1CC1CCN(C(=O)c1ccccn1)S(=O)(=O)c1ccc(C)cc1)C1CCCCC1` (centres undefined): the growth with NCI-H23 lung was 84.2%; in the assay with NCI-H226 lung, 97%; in the assay with NCI-H322M lung it was 105%; in the assay on HOP-62 NSCLC, 102%; in the assay on NCI-H460 lung it was 100%; in the assay on HOP-92 NSCLC, 104%. Besides, the growth was 85.1% in the assay on NCI-H522 lung; 97% in the assay with A549/ATCC NSCLC; 95.5% with 786-0 renal; 108% with COLO 205 colon; 98.9% in the assay with DU-145 prostate; 96.8% with K-562 leukemia. For the same compound, the growth with MALME-3M melanoma is 104%; with MDA-MB-231 breast it was 91.5%; in the assay with RXF 393 renal, 115%; in the assay with SF-268 CNS, 97.5%; in the assay with SF-295 CNS, 90.4%; in the assay with SF-539 CNS, 99.4%. The growth in the assay on UACC-257 melanoma is 96.7%; in the assay with M14 melanoma it was 101%.

As to `COc1cc(-c2noc(C[C@@H](NC(=O)OCc3ccccc3)C(C)C)n2)cc(OC)c1OC`, the growth in the assay with NCI-H23 lung is 96.9%; in the assay with NCI-H226 lung, 101%; in the assay on NCI-H322M lung, 92.3%; with HOP-62 NSCLC, 94.4%; in the assay with NCI-H460 lung it was 102%; with HOP-92 NSCLC, 88.3%. The growth in the assay with NCI-H522 lung is 92.1%; in the assay on A549/ATCC NSCLC, 100%; in the assay on 786-0 renal, 101%; with COLO 205 colon it was 117%; with DU-145 prostate it was 108%; in the assay on K-562 leukemia, 94.4%. Also, the growth was 94.4% in the assay with MALME-3M melanoma; 92.1% with MDA-MB-231 breast; 102% in the assay on RXF 393 renal; 97.5% in the assay on SF-268 CNS; 105% with SF-295 CNS; 102% in the assay on SF-539 CNS. The growth with UACC-257 melanoma is 98.5%; with M14 melanoma it was 100%.

Take `COC[C@]12CC[C@@H](C)[C@H](C)[C@H]1C1=CC[C@@H]3[C@@]4(C)CCCNC(C)(C)[C@@H]4CC[C@@]3(C)[C@]1(C)CC2`: the growth is 52.1% in the assay with NCI-H23 lung; 58% in the assay with NCI-H226 lung; 64.6% in the assay with NCI-H322M lung; 40% with HOP-62 NSCLC; -42.3% (active) in the assay with NCI-H460 lung; 48.3% in the assay with HOP-92 NSCLC. For the same compound, the growth was -31.9% (active) in the assay with NCI-H522 lung; 20.8% with A549/ATCC NSCLC; 21.1% with 786-0 renal; -52.4% (active) in the assay on COLO 205 colon; 12.8% with DU-145 prostate; 0.992% (active) with K-562 leukemia. The growth is -36.7% (active) in the assay with MALME-3M melanoma; 51.2% in the assay with MDA-MB-231 breast; 56.2% in the assay with RXF 393 renal; 70.2% in the assay with SF-268 CNS; -74.2% (active) in the assay with SF-295 CNS; 26.3% in the assay with SF-539 CNS. Moreover, the figures for the growth in the assay on UACC-257 melanoma and with M14 melanoma were 20.3% and -48.3% (active), respectively.

Take `COc1cccc(/C=C/C(=O)c2ccc(NC(=O)COc3cccc4cccnc34)cc2)c1`: the growth in the assay on NCI-H23 lung is 99.3%; in the assay with NCI-H226 lung, 93.9%; in the assay with NCI-H322M lung it was 95.5%; with HOP-62 NSCLC, 112%; with NCI-H460 lung, 101%; in the assay with HOP-92 NSCLC, 107%. The growth in the assay with NCI-H522 lung was 90.2%; in the assay with A549/ATCC NSCLC, 95.2%; with 786-0 renal it was 96.8%; in the assay with COLO 205 colon, 105%; with DU-145 prostate, 90.2%; in the assay with K-562 leukemia it was 82.1%. Also, the growth in the assay with MALME-3M melanoma was 108%; in the assay on MDA-MB-231 breast it was 98.4%; with RXF 393 renal it was 107%; with SF-268 CNS, 96.3%; with SF-295 CNS, 96.6%; with SF-539 CNS, 101%. In addition, the growth in the assay on UACC-257 melanoma was 103%; in the assay on M14 melanoma, 104%.

As to `CC1COc2c(N3CCN(C)CC3)c(F)cc3c(=O)c(C(=O)N/N=C/c4cc[nH]c4)cn1c23` (centres undefined), the growth in the assay on NCI-H23 lung was 41.1%; in the assay with NCI-H226 lung, 50%; in the assay on NCI-H322M lung it was 65.7%; with HOP-62 NSCLC, 38%; in the assay with NCI-H460 lung, 0.46% (active); in the assay with HOP-92 NSCLC, 28%. The growth in the assay on NCI-H522 lung is 13.8%; in the assay on A549/ATCC NSCLC it was -5.87% (active); in the assay on 786-0 renal, 1.52% (active); with COLO 205 colon it was 54.4%; in the assay on DU-145 prostate it was 42%; with K-562 leukemia, -27.8% (active). Moreover, the growth is -3.02% (active) in the assay on MALME-3M melanoma; 44.4% in the assay on MDA-MB-231 breast; 16% in the assay with RXF 393 renal; 59.1% in the assay on SF-268 CNS; 70.3% in the assay on SF-295 CNS; 38.5% in the assay on SF-539 CNS. For the same compound, the values for the growth with UACC-257 melanoma and in the assay with M14 melanoma were -74.5% (active) and -79.8% (active), respectively.

As for `Cc1ccc(-c2nnc3sc(C4=Cc5ccccc5OC=C4)nn23)cc1`, the growth was 96.4% in the assay with NCI-H23 lung; 96.4% with NCI-H226 lung; 100% with NCI-H322M lung; 121% in the assay with HOP-62 NSCLC; 101% in the assay with NCI-H460 lung; -34.7% (active) with HOP-92 NSCLC. The growth was 91% with NCI-H522 lung; 92.3% in the assay on A549/ATCC NSCLC; 95% with 786-0 renal; 120% in the assay with COLO 205 colon; 114% with DU-145 prostate; 104% in the assay on K-562 leukemia. Further, the growth in the assay on MALME-3M melanoma is 97.6%; in the assay with MDA-MB-231 breast it was 94.1%; with SF-268 CNS, 105%; in the assay with SF-295 CNS, 98.9%; in the assay on SF-539 CNS, 95.3%; in the assay with UACC-257 melanoma it was 88.4%. The growth with M14 melanoma is 99.8%.
